# Screening data: PubChem BioAssay, National Center for Advancing Translational Sciences (NCATS)
# VDR inhibitor – blocks the human vitamin D receptor; P11473; VDR-SRC2-3 peptide fluorescence polarization, 2 h; Potency, µM, for the others: max response, negative = inhibition, usual class: inhibitors; actives 0.93% (n = 400,000); AID 504847
#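 Reagent solutions, kept cold and dark, are dispensed first; compounds are then pinned in at 23 nl, plates briefly spun, and incubated 2 h at ambient temperature. Inhibition of VDR–SRC2-3 peptide binding is read by fluorescence polarization.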
# KAT2A inh – inhibitors of human GCN5L2 histone acetyltransferase. Q92830. GCN5L2 HAT assay, ThioGlo1 CoA-SH fluorescence. Potency, µM (top dose mostly 58.9 µM), for the others: at the top dose activity change, negative = inhibition, most hits filed as inhibitors. actives 0.21% (n = 390,000). AID 504327
#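 Fluorescence readout, Ex340nm/Em540nm: ThioGlo1 (50uM final) reacts with free CoA thiol released as 20nM GCN5L2 acetylates H3(1-25) peptide (75uM) using acetyl-CoA (70uM). Compound and enzyme sat 15 min beforehand; 20 min room-temperature reaction.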
# TexasRed fluor – alters Texas Red total fluorescence, flagging assay interference. actives 0.29% (n = 280,000). Potency, µM (highest dose often 106 µM), inactives show at the top dose fluorescence change, negative = quenching. TRb/SRC2 Texas Red total fluorescence interference; active means well fitted curve in either direction with a large enough effect; inconclusive means small, poorly fitted or top-dose-only effect
#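 Human TRb ligand-binding domain at 0.6 uM with 20 nM Texas Red SRC2 peptide in Tris buffer containing 1 uM T3 and 5% DMSO, incubated with compound 5 h at ambient temperature. Total fluorescence (555/632 nm) calculated as parallel + 2 × perpendicular.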
# RGS12 GoLoco inh – RGS12 GoLoco-Gai1 interaction inhibition | P63096 | Gai1:RGS12 GoLoco peptide FP, rhodamine, 10 min | Potency, µM (series often up to 61.6 µM), for inactives: at the highest dose activity, negative = inhibition, most hits filed as inhibitors | actives 0.44% (n = 230,000) | AID 880; active means well fitted inhibition curve with a large enough effect, not every such curve was filed as active; inactive means no such curve, though single readings can be large or run the other way; further: nearly all actives have a fitted effect of over 30% in size
# Target sequence (P63096 whole entry, looked up): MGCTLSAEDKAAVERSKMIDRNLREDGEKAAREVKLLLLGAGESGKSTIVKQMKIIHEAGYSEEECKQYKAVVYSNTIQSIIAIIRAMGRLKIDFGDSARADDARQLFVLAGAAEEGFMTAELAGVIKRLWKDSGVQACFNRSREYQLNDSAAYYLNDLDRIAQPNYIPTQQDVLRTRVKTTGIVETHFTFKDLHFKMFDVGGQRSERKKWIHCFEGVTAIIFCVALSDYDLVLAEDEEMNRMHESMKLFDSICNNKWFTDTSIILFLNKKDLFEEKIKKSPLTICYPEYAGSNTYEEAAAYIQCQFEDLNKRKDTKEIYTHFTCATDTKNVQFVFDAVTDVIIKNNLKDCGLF
# TRb SRC2 PPI – disrupts binding of human TR beta to SRC2. P10828. TRbeta-SRC2 peptide binding, fluorescence polarization; receptor liganded with 1 µM T3. Potency, µM (top dose mostly 106 µM), for inactives: at the highest dose activity change, negative = inhibition, most hits filed as inhibitors. actives 0.065% (n = 280,000). AID 1469;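 further: plate controls were bound peptide for no effect and peptide without receptor for full effect; nearly all actives have a fitted effect of over 50% in size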
#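 A fluorescence polarization screen tested compounds at multiple concentrations against complex formation between 0.6 uM TRb ligand-binding domain and 20 nM Texas Red SRC2 peptide, with 1 uM T3 present; readout after 5 hr.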
# An asterisk follows results filed as active; ? = inconclusive; . = no result shown; [ ] = dose if it differs, or a comment. Only some compounds are listed: those with a hit (about 1.2% of all), similar ones and a draw of the others. Unless noted, the call rests on the fitted dose curve; in most records, active means well fitted curve in the direction sought with a large enough effect; inconclusive means small, poorly fitted or top-dose-only effect, or another doubt; inactive means no such curve, though single readings can be large; an effect the other way counts as inactive or inconclusive. Unless noted, on the % scale 0 is the no-effect control and ±100 the full control effect; potency means the concentration at half of the fitted maximal effect.
SMILES,VDR inhibitor,KAT2A inh,TexasRed fluor,RGS12 GoLoco inh,TRb SRC2 PPI
C/C(=N\NC(=O)c1ccncc1)c1cccnc1,8%,-7%,.,.,.
COc1ccc(-c2noc(CCC(=O)Nc3ccccc3Cl)n2)cc1OC,12%,-5%,0.004µM*[quencher],.,-28%[53 µM]
NC(=O)C/C=C\CC(N)=O,.,.,.,-4%[14.2 µM],.
CCOC(=O)CNc1nnc(SCC(=O)OCC)[nH]c1=O,40µM*,13%,1%,-12%,-1%
Cc1ccc2oc(C(=O)Nc3ccc(S(=O)(=O)Nc4ncccn4)cc3)cc(=O)c2c1,12%,-10%,5%,.,1%
CCCSc1nc2c([nH]1)c(=O)n(C)c(=S)n2C,3%,.,.,.,.
Cc1ccc(NC(=S)NNC(=S)Nc2ccc(C)cc2)cc1,79µM*,.,.,.,.
Cc1ccc(S(=O)(=O)Nc2cc(Br)cc3cccnc23)cc1,1%,.,.,.,.
CCCC=O,.,.,-3%,-30%,2%
CCOc1cc2c(C#N)c(N(CC)CC)nc(N)c2c(N)n1,45µM*,.,.,.,.
COc1ccc(C(=O)CCN2CCC(C)CC2)cc1,79µM*,2%,.,.,.
CCc1ccc(S(=O)(=O)Nc2ccc(O)c3c(=O)cc(-c4ccccc4Cl)oc23)cc1,11%,-19%,-1%,3%,-1%
Cc1nn(-c2ccc(F)cc2)c(Cl)c1C(=O)NCC1CCCO1 (configuration not stated),89µM*,2%,.,.,.
CN1/C(=C/C(=O)c2nc(S(C)(=O)=O)ncc2Cl)C(C)(C)c2ccccc21,50µM*,-1%,-4%,12%,-7%
COc1ccc(-c2nc(=S)[nH][nH]2)cc1OC,-20%,?,-3%,-3%,0%
CCCCCCCC[Si](OCC)(OCC)OCC,.,.,0%[201 µM],.,8%[201 µM]
CCCCCCCCCCCCCC[C@@H](O)[C@@H](O)[C@@H](N)CO,67%,40%,-1%,.,3%
Cn1c2ccccc2c2ccc3c(c21)C(=O)C=CC3=O,25µM*,.,.,.,.
Cc1ccc2c(c1)C(=O)C(=O)N2CCOc1ccccc1,79µM*,-6%,-3%,20%,9%
Cc1occc1C(=O)Nc1ccc([N+](=O)[O-])cc1Br,-91%,-1%,.,.,.
Cc1ccc(NC(=O)c2ccc(Cl)c(N3C(=O)C=CC3=O)c2)cc1,18µM*,18µM*,4%,-22%,10%
Cc1ccc2nc(-c3ccc(NC(=O)COc4ccc(Br)cc4Br)cc3)sc2c1,-16%,?,0.32µM*[quencher],.,-30%[53 µM]
COc1cc(C(=S)N2CCOCC2)cc(OC)c1OS(=O)(=O)c1ccc(Cl)cc1,89µM*,-10%,.,.,.
CCc1cccc(CC)c1NC(=O)CSc1nnc(C2CC2)n1C,89µM*,-1%,.,.,.
COC1=C(Nc2ccccc2)C(=O)c2ccccc2C1=O,45µM*,0%,-6%,1%,1%
COc1ccc(NC(=O)Cc2ccc(Cl)c(Cl)c2)cn1,-15%,-1%,0%,24%,1%
O=C(Cl)c1cccc(C(=O)Cl)c1,.,.,-3%[201 µM],.,-5%[201 µM]
O=c1c(-c2cccs2)nc2cnc(N3CCNCC3)nc2n1Cc1cccs1,104%,?,.,68%,.
